About 5,100 (6%) of roughly 85,000 compounds were called active. The entries come from a sample that favours actives as a whole. Values without a mark were called inactive.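 How the source made its calls: active means viability at or below 40%; inactive means viability above 40%.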
Test: H69AR cell viability reduction – human, 86K library, primary screen (AID 598);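 further: multidrug resistant small cell line overexpressing MRP-1 efflux transporter; 100% = mean luminescence of untreated control wells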
Settings: H69AR lung tumor viability, ATP luminescence, 72 h; at 10 µM; active compounds read low

Compound | viability
CC1Cc2ccccc2N1C(=O)CSc1nc2ccccc2o1 (stereo not given) | 74.2%
COc1ccc(CSc2nc(N3CCOCC3)c3c(c2C#N)CC(C)(C)OC3)cc1 | 92.7%
C/C=C/C(=O)OCC(=O)Nc1ccc(F)cc1Cl | 98.4%
Cc1ccc2nc(-c3ccc(SCC(=O)Nc4cc(C)on4)nc3)[nH]c2c1 | 10.7% (active)
O=C(NC(C(=O)NCCN1CCOCC1)C12CC3CC(CC(C3)C1)C2)C1CCCCC1 (stereo not given) | 90.9%
COCc1[nH][nH]c(=O)c1C=Nc1ccc(F)cc1F | 96.8%
COC(=O)c1c(C)c(C)nc(N)c1C#N | 98.1%
O=C(COC(=O)c1ccc2c(c1)OCCO2)NCc1ccccc1 | 92.1%
CCCC1(C(=O)OCC)NC(c2ccc(N(C)C)cc2)C2C(=O)N(c3ccc4c(c3)OCCO4)C(=O)C21 (stereo not given) | 80%
COc1ccc2[nH]c(=O)c(CN(Cc3nnnn3CCc3ccccc3)CC3CCCO3)cc2c1 (stereo not given) | 67.1%
COc1cccc(N=c2oc3c(C)ncc(CO)c3cc2C(N)=O)c1 | 68%
Cc1cc(NC(=O)CN2CCCC(C)C2)n(-c2nc3ccccc3s2)n1 (stereo not given) | 62.1%
COC(=O)c1cc(OC)ccc1-c1ccc(OC)cc1 | 29.3% (active)
C/C(=N\NC(=O)c1ccc(C)cc1)C1C(=O)c2ccccc2C1=O | 78.5%
Cc1[nH]n(-c2ccc(Cl)cc2)c(=O)c1/C=N/n1c(C)nc2ccccc2c1=O | 50.4%
O=C(/C=C/NNC(=O)c1cccc(Br)c1)c1ccccc1 | 61.5%
Cc1cc(O)cc(O)c1C(=O)Cc1cnn(-c2ccccc2)c1 | 79.8%
Cc1cc(C)nc(-n2nc(C)cc2NC(=O)c2ccc(Br)o2)n1 | 36.5% (active)
CCCNC(=O)CN(Cc1ccccc1F)S(=O)(=O)c1ccc(C)cc1 | 98.5%
CC(C)c1nc2ccc(C(=O)O)cc2[nH]1 | 94.4%
Cc1ccc(-n2ncc3c2ncn2nc(-c4ccco4)nc32)c(C)c1 | 78.6%
CC(NC(=O)CSc1nc2c(cc1C#N)CN(C)CC2)c1ccccc1 (stereo not given) | 15.6% (active)
O=C(c1ccccc1Oc1ccccc1)N1CCN(c2ccc(F)cc2)CC1 | 100%
CC1(C)Cc2c(sc3nc(SCC(=O)NCc4ccccc4)n(-c4ccccc4)c(=O)c23)CS1 | 24.1% (active)

Compound | viability
COc1ccc(-c2nnc(SC(=O)N3c4ccccc4Sc4ccccc43)o2)cc1 | 4.55% (active)
COC(=O)NC1(C(F)(F)F)NC(=O)N(C2CCCCC2)C1=O (stereo not given) | 103%
CCC(C(=O)NC1CCCC1)N(C(=O)c1snc(C(N)=O)c1N)c1ccc2c(c1)OCCO2 (stereo not given) | 33.1% (active)
Cc1ccc(Cn2ccc(NC(=O)c3cc(C(C)C)on3)n2)cc1 | 95%
O=C(Nc1ccc2c(c1)OCCO2)C(c1ccc(F)cc1)N1CCCCC1 (stereo not given) | 99.9%
CCCCCN1CC(O)=C(c2ccccc2)C1=N | 88.7%
Cc1ccc(NC(=O)CCN2CCc3ccccc3C2)cc1 | 79.4%
O=C(N/N=C/c1ccc(O)cc1)/C(=C/c1ccc([N+](=O)[O-])cc1)NC(=O)c1ccccc1 | 88.2%
CCC(=O)NC(Nc1cc(C)ccn1)(C(F)(F)F)C(F)(F)F | 99%
O=C(O)CSCc1ccc(C(=O)O)o1 | 96.9%
O=C(COc1cc(Cl)c(Cl)cc1Cl)NC(=O)NC1CCCC1 | 90.7%
CCN1C(=O)/C(=C2\SC(N3CCCCC3)=NC2=O)c2ccccc21 | 67.4%
CCCCc1nnc(NC(=O)CS(=O)(=O)Cc2ccccc2)s1 | 97%
CCOc1ccc(C(O)Cc2nc3ccccc3n2C)cc1 (stereo not given) | 96.6%
Cc1cc(SCC(=O)c2ccccc2)nc(SCC(=O)c2ccccc2)n1 | 72.1%
Cc1cccc(N2CCN(C(=O)c3cnn4c(C(F)F)cc(-c5ccccc5)nc34)CC2)c1C | 28.9% (active)
CCC(c1nnnn1C(C)(C)C)N(Cc1cc2cccc(C)c2n2nnnc12)C1CCCC1 (stereo not given) | 78.9%
CN1CCN(c2nc3c(c(=O)[nH]c(=O)n3C)n2Cc2cccc3ccccc23)CC1 | 71.9%
CC(=O)c1cc2c(cc1NC(=O)CN1CCCCCC1)OCO2 | 79.5%
Cc1cccc(-n2c(O)c(C=Nc3ccccc3N)c(=O)[nH]c2=O)c1 | 10% (active)
C=C(C)CNC(=S)/N=c1\scc(C)n1CC | 91.2%
CC(=O)c1sc(NC(=O)c2ccc(C)cc2)nc1C | 80%
CCC(CC)C(=O)N1CC(=O)Nc2ccc(Br)cc2C1c1ccccc1 (stereo not given) | 87%
CC(Sc1nc2ccccc2c(=O)n1Cc1ccco1)C(=O)c1ccccc1 (stereo not given) | 77.2%

Compound | viability
COc1cc(NS(=O)(=O)c2ccc(NC(C)=O)cc2)cc(OC)c1 | 90.3%
Cc1ccc(SCC(=O)c2cc(C)c(OC(=S)N(C)C)c(C)c2)cc1 | 64.6%
Cc1ccc(F)c(NC(=O)CCc2ccccc2)c1 | 97.8%
CCOC(=O)CSc1nc2ccc(C)cc2[nH]1 | 89.4%
Brc1ccc(-c2nnc(-c3ccccc3)o2)o1 | 90%
COc1ccc(C(=O)c2oc3ccc(Br)cc3c2NC(C)=O)cc1 | 37.9% (active)
CCOC(=O)C1CCN(C(c2cc3cc(C)cc(C)c3[nH]c2=O)c2nnnn2C2CCCCC2)CC1 (stereo not given) | 6.09% (active)
N=c1c2c3c(sc2ncn1CCCN1CCOCC1)CCCCC3 | 71%
C#CCNc1nc(C(C)C)nc2c1nnn2Cc1ccccc1F | 104%
CCn1c(SCC(=O)Nc2nc3ccc(OC)cc3s2)nnc1-c1ccoc1C | 58.8%
CC1Cc2ccccc2N1C(=O)c1cc2sccc2n1Cc1ccccc1 (stereo not given) | 90.3%
O=C1C=C(c2ccc(Cl)cc2)C(=O)N1Nc1ccccc1 | 1.17% (active)
COc1ccc(OC)c(-n2cc3c(=O)n(C)c(=O)n(C)c3c2)c1 | 29.6% (active)
CCC1(C)Cc2c(sc3nc4n(c(=O)c23)CCCS4)CO1 (stereo not given) | 93.3%
Cc1nnc(SCc2nc3ccccc3nc2C)s1 | 97.2%
CCS(=O)(=O)Nc1ccc(C2=NN(S(=O)(=O)c3ccc(F)cc3)C(c3ccco3)C2)cc1 (stereo not given) | 81.9%
CCOC(=O)c1sc(NC(=O)c2ccncc2)nc1C | 96.2%
Cc1cccc(NC(=O)Nc2cccc(Oc3c(F)c(F)c(F)c(F)c3F)c2)c1 | 8.13% (active)
COc1ccc(N2CCN(Cc3cc(=O)oc4ccc5ccccc5c34)CC2)cc1 | 71.9%
COc1cccc(-c2nn(C)c3sc(C(=O)N4CCN(c5ccccc5)CC4)cc23)c1 | 70.9%
Cc1cc(C)n(-c2nnc(C)n2NC(=O)c2cccc(Cl)c2)n1 | 88.1%
COc1ccc(OC)c(NC(=O)CN2CCN(C(=O)c3ccco3)CC2)c1 | 73.5%
Cc1ccc(S(=O)(=O)N2CCC(C(=O)NCC3CCCO3)CC2)cc1 (stereo not given) | 105%
Cc1cc2nc(SCCN3CCOCC3)[nH]c2cc1C | 109%

Compound | viability
CN(C)S(=O)(=O)c1ccc(NC(=O)COC(=O)c2n[nH]c3ccccc23)cc1 | 78.6%
CCC(C(=O)NCc1ccc(OC)cc1)n1nc(C)n2c(cc3occc32)c1=O (stereo not given) | 80.3%
CCCCc1nc(NCCN)c(C#N)c2c1CSC(C)(C)C2 | 1.08% (active)
CCOc1ccccc1Oc1cn[nH]c1-c1ccc(OC)cc1O | 16.2% (active)
Cc1nc(SCC(=O)Nc2cc(C)on2)c2c3c(sc2n1)CCCC3 | 94%
O=C(CN1CCCCC1)N1c2ccccc2Sc2ccc(C(F)(F)F)cc21 | 86.8%
CCOC(=O)c1c(C)nc2c(c1C)c(=O)oc1ccccc12 | 98.3%
CCOC(=O)c1c(C)oc2cc(Br)c(OCC(N)=O)cc12 | 80.2%
CCC(=O)Nc1sc(C(=O)N2CCCCC2)c(C)c1C#N | 96.9%
CCc1cccc(C)c1N(C(=O)Cn1c(CO)nc2ccccc21)C(C)COC (stereo not given) | 71%
CCCCCCOc1ccc(OC(=O)c2cccnc2)cc1 | 99.5%
COc1ccc(-n2nnnc2SCC(=O)c2ccc(OC)c(OC)c2)cc1 | 92%
COC(=O)c1c(NC(=O)CSc2nncs2)sc2c1CCCCC2 | 50.8%
COC(=O)/C(NC(C)=O)=C(\C)c1ccc(Cl)cc1 | 102%
CCN(CC)CCCNC(=O)CCc1ccccc1 | 97.4%
O=C(NCCCN1CCCCC1)c1ccc2c(c1)NC(=O)C(N1CCOCC1)S2 (stereo not given) | 98.8%
Cc1c(C=O)c2ccccn2c1C(=O)c1ccncc1 | 87.6%
Cc1ccc(O/C=C2\OC(=O)c3ccccc32)cc1 | 89.6%
Cn1c(SCC(=O)C(C)(C)C)nnc1-c1ccccn1 | 98.3%
Cc1cccc(NC(=O)C2CC(=O)OC23CCCC3)c1 (stereo not given) | 102%
CCOC(=O)N1CCC(Nc2c(NCCCN3CCN(CC)CC3)c(=O)c2=O)CC1 | 112%
CCCCCCc1cc2cc(-c3nnc(-c4cccc(OC)c4)o3)c(=O)oc2cc1O | 2.32% (active)
Cc1ccc(C2CC(=O)NC(SCC(=O)OCc3ccccc3)=C2C#N)o1 (stereo not given) | 24.4% (active)

From PubChem BioAssay AID598 (SRMLSC, 2007)
